Measured values published in PubChem BioAssay (NCATS).
Results filed as inconclusive are left out. Calls of active or inactive are those of the source. Calls come from the whole dose curve; as a rule, active = well fitted curve in the direction sought with a large enough effect; inconclusive = small, poorly fitted or top-dose-only effect, or another doubt; inactive = no such curve, though single readings can be large; an effect the other way counts as inactive or inconclusive.

Experiments:
[1] = Quantitative High-Throughput drug screen in 47 multiple myeloma cell lines against the NCATS MIPE library collection: KMS21BM_JCRB cell viability assay (AID 1918974); conditions: ATP luminescence, 48 h; viability: at 45.8 µM unless noted
How it was run: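 Relative luminescence from CellTiter-Glo served as the viability signal, referenced to DMSO-treated (100%) and cell-free medium (0%) controls. Treatment lasted 48 hours at 37C with 500 cells per well.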

[2] = Quantitative High-Throughput drug screen in 47 multiple myeloma cell lines against the NCATS MIPE library collection: NCIH929_DSMZ cell viability assay (AID 1918978); note: nearly all actives have a fitted effect of over 35% in size
How it was run: (§1)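 qHTS format: cells plated (500/well), pin-dosed with MIPE 4.0 compounds, kept 48 h at 37 °C. Readout was CellTiter-Glo luminescence, median RLU.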

[3] = Quantitative High-Throughput drug screen in 47 multiple myeloma cell lines against the NCATS MIPE library collection: OCIMY1_PLB cell viability assay (AID 1918979); note: nearly all actives have a fitted effect of over 35% in size;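 for viability: series mostly up to about 46 µM; 100% = DMSO-only wells and 0% = cell-free media-only wells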
How it was run: as §1

[4] = Quantitative High-Throughput drug screen in 47 multiple myeloma cell lines against the NCATS MIPE library collection: MM1S_ATCC cell viability assay (AID 1918980); note: nearly all actives have a fitted effect of over 45% in size
How it was run: as §1

[5] = Quantitative High-Throughput drug screen in 47 multiple myeloma cell lines against the NCATS MIPE library collection: MM1R_ATCC cell viability assay (AID 1918981); note: nearly all actives have a fitted effect of over 35% in size
How it was run: as §1

[6] = Quantitative High-Throughput drug screen in 47 multiple myeloma cell lines against the NCATS MIPE library collection: LP1_DSMZ cell viability assay (AID 1918982); note: nearly all actives have a fitted effect of over 35% in size
How it was run: as §1

[7] = Quantitative High-Throughput drug screen in 47 multiple myeloma cell lines against the NCATS MIPE library collection: KMS28PE_JCRB cell viability assay (AID 1918983); note: nearly all actives have a fitted effect of over 35% in size
How it was run: as §1

[8] = Quantitative High-Throughput drug screen in 47 multiple myeloma cell lines against the NCATS MIPE library collection: OPM1_PLB cell viability assay (AID 1918989); note: nearly all actives have a fitted effect of over 40% in size
How it was run: as §1

[9] = Quantitative High-Throughput drug screen in 47 multiple myeloma cell lines against the NCATS MIPE library collection: SKMM1_PLB cell viability assay (AID 1919863); conditions: SKMM1 myeloma viability, CellTiter-Glo ATP, 48 h; viability: stronger effect = lower value; note: nearly all actives have a fitted effect of over 35% in size; for viability: series mostly up to about 46 µM
How it was run: as §1

[10] = Quantitative High-Throughput drug screen in 47 multiple myeloma cell lines against the NCATS MIPE library collection: U266_ATCC cell viability assay (AID 1919864); note: nearly all actives have a fitted effect of over 35% in size
How it was run: as §1

[11] = Quantitative High-Throughput drug screen in 47 multiple myeloma cell lines against the NCATS MIPE library collection: XG6_PLB cell viability assay (AID 1919865); note: nearly all actives have a fitted effect of over 40% in size
How it was run: as §1

[12] = Quantitative High-Throughput drug screen in 47 multiple myeloma cell lines against the NCATS MIPE library collection: MMM1_PLB cell viability assay (AID 1918976); note: nearly all actives have a fitted effect of over 35% in size
How it was run: as §1

[13] = Quantitative High-Throughput drug screen in 47 multiple myeloma cell lines against the NCATS MIPE library collection: L363_DSMZ cell viability assay (AID 1918984); note: nearly all actives have a fitted effect of over 40% in size
How it was run: as §1

[14] = Quantitative High-Throughput drug screen in 47 multiple myeloma cell lines against the NCATS MIPE library collection: KMS34_JCRB cell viability assay (AID 1918985); note: nearly all actives have a fitted effect of over 40% in size
How it was run: as §1

[15] = Quantitative High-Throughput drug screen in 47 multiple myeloma cell lines against the NCATS MIPE library collection: OCIMY5_PLB cell viability assay (AID 1918988); note: nearly all actives have a fitted effect of over 65% in size
How it was run: as §1

[16] = Quantitative High-Throughput drug screen in 47 multiple myeloma cell lines against the NCATS MIPE library collection: XG1_PLB cell viability assay (AID 1919866); note: nearly all actives have a fitted effect of over 35% in size
How it was run: as §1

[17] = Quantitative High-Throughput drug screen in 47 multiple myeloma cell lines against the NCATS MIPE library collection: VP6_DJ cell viability assay (AID 1919867); note: nearly all actives have a fitted effect of over 40% in size
How it was run: as §1

[18] = Quantitative High-Throughput drug screen in 47 multiple myeloma cell lines against the NCATS MIPE library collection: KMS26_JCRB cell viability assay (AID 1918975); note: nearly all actives have a fitted effect of over 45% in size
How it was run: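 Viability readout: CellTiter-Glo luminescence following 5 min room-temperature incubation with reagent. Prior exposure: 48 h, 37C, humidified 5% CO2, 500 cells per well.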

[19] = Quantitative High-Throughput drug screen in 47 multiple myeloma cell lines against the NCATS MIPE library collection: MOLP8_DSMZ cell viability assay (AID 1918977); note: nearly all actives have a fitted effect of over 45% in size
How it was run: as §1

[20] = Quantitative High-Throughput drug screen in 47 multiple myeloma cell lines against the NCATS MIPE library collection: OCIMY7_PLB cell viability assay (AID 1918987); note: nearly all actives have a fitted effect of over 65% in size
How it was run: as §1
Potency is the fitted concentration of half-maximal effect.

CC(C)(C)c1cc(C(C)(C)C)c(NC(=O)c2c[nH]c3ccccc3c2=O)cc1O
inactive: Potency [1] | Potency [2] | Potency [3] | Potency [4] | Potency [5] | Potency [6] | Potency [7] | Potency [8] | viability [9] 97.5% | Potency [10] | Potency [11]

C=CCn1c(=O)c2cnc(Nc3ccc(N4CCN(C)CC4)cc3)nc2n1-c1cccc(C(C)(C)O)n1
inactive: Potency [12]
active: Potency [1] 9.35 µM | Potency [2] 7.43 µM | Potency [5] 0.166 µM | Potency [7] 0.59 µM | Potency [13] 83.3 nM | Potency [14] 14.8 nM | Potency [15] 0.332 µM | Potency [8] 0.59 µM | Potency [9] 0.469 µM | Potency [16] 0.166 µM | Potency [17] 0.372 µM

COc1cc2c(NC3CCN(C(C)C)CC3)nc(C3CCCCC3)nc2cc1OCCCN1CCCC1
active: Potency [18] 6.62 µM | Potency [12] 6.62 µM | Potency [19] 7.43 µM | Potency [2] 5.26 µM | Potency [3] 7.43 µM | Potency [4] 4.18 µM | Potency [5] 6.62 µM | Potency [6] 5.26 µM | Potency [7] 16.6 µM | Potency [13] 5260 nM | Potency [14] 5260 nM | Potency [20] 16.6 µM | Potency [15] 6.62 µM | Potency [8] 3.32 µM | Potency [9] 11.8 µM | Potency [10] 2.96 µM | Potency [11] 2.64 µM | Potency [16] 4.69 µM | Potency [17] 5.9 µM

c1cc(-c2cnn3cc(-c4ccc(OCCN5CCCCC5)cc4)cnc23)ccn1
active: Potency [18] 16.6 µM | Potency [12] 16.6 µM | Potency [19] 10.5 µM | Potency [2] 2.35 µM | Potency [3] 26.4 µM | Potency [4] 16.6 µM | Potency [5] 18.7 µM | Potency [6] 13.2 µM | Potency [7] 11.8 µM | Potency [14] 13200 nM | Potency [20] 2.09 µM | Potency [15] 4.69 µM | Potency [8] 4.18 µM | Potency [9] 20.9 µM | Potency [10] 13.2 µM | Potency [11] 4.18 µM | Potency [16] 5.9 µM | Potency [17] 3.72 µM
inactive: Potency [13]

COc1ccc(-c2cc3c(C)nc(N)nc3n(C3CCC(OCCO)CC3)c2=O)cn1 (stereo not drawn)
active: Potency [18] 0.148 µM | Potency [12] 0.0148 µM | Potency [19] 0.0372 µM | Potency [2] 0.0093 µM | Potency [3] 0.0833 µM | Potency [4] 0.0372 µM | Potency [5] 0.0148 µM | Potency [6] 0.0148 µM | Potency [7] 0.0332 µM | Potency [13] 10.5 nM | Potency [14] 74.3 nM | Potency [20] 0.118 µM | Potency [15] 0.0833 µM | Potency [8] 0.0469 µM | Potency [9] 0.0132 µM | Potency [10] 0.264 µM | Potency [11] 0.0662 µM | Potency [17] 0.001 µM

CC(NCc1ccc2c(c1)nc(NC(=O)c1ccc(-c3cn[nH]c3)s1)n2CC(C)(C)O)C(C)(C)C (stereo not drawn)
active: Potency [18] 0.743 µM | Potency [12] 0.118 µM | Potency [19] 0.209 µM | Potency [2] 0.235 µM | Potency [3] 1.05 µM | Potency [4] 0.332 µM | Potency [5] 0.469 µM | Potency [6] 0.469 µM | Potency [7] 0.469 µM | Potency [13] 105 nM | Potency [14] 372 nM | Potency [20] 0.148 µM | Potency [15] 0.235 µM | Potency [8] 0.264 µM | Potency [9] 0.743 µM | Potency [10] 0.332 µM | Potency [11] 0.235 µM | Potency [16] 0.372 µM | Potency [17] 0.187 µM

O=C1CCC[C@@H]2[C@H]3CCC[N+]4([O-])CCC[C@@H](CN12)[C@@H]34 (stereo partly drawn)
active: viability [1] 154% | Potency [17] 6.62 µM
inactive: Potency [3] | Potency [6] | Potency [7] | Potency [13] | Potency [14] | Potency [8] | Potency [16]

COc1cc2c(Oc3ccc(-c4cnc(Nc5ccc(F)cc5)n(C)c4=O)cc3F)ccnc2cc1OCCCN1CCOCC1
active: Potency [18] 18.7 µM | Potency [12] 4.69 µM | Potency [19] 18.7 µM | Potency [2] 2.64 µM | Potency [3] 11.8 µM | Potency [4] 9.35 µM | Potency [5] 3.72 µM | Potency [6] 11.8 µM | Potency [7] 11.8 µM | Potency [13] 833 nM | Potency [20] 7.43 µM | Potency [15] 14.8 µM | Potency [8] 6.62 µM | Potency [9] 29.6 µM | Potency [10] 20.9 µM | Potency [11] 3.32 µM | Potency [16] 7.43 µM | Potency [17] 2.64 µM

OCc1ccc(-c2ccc(-c3ccc(CO)s3)o2)s1
inactive: Potency [13]
active: Potency [18] 11.8 µM | Potency [12] 3.72 µM | Potency [19] 20.9 µM | Potency [2] 2.64 µM | Potency [3] 23.5 µM | Potency [4] 6.62 µM | Potency [5] 3.72 µM | Potency [7] 29.6 µM | Potency [14] 18700 nM | Potency [20] 1.87 µM | Potency [15] 16.6 µM | Potency [8] 6.62 µM | Potency [9] 20.9 µM | Potency [10] 3.32 µM | Potency [11] 16.6 µM | Potency [16] 6.62 µM | Potency [17] 20.9 µM
